In PubChem BioAssay:
Where “and” joins values, the source holds several entries; their conditions need not be identical. Identical values can stand only once. Calls of active or inactive are those of the source. Unless noted, no rule for the calls is given here. Starred links: 1 amine or outer side, 2 acyl side, 3 side chain; linkers in the order of their positions; H or OH if unused. Positions of bridges follow the written chain, without caps; N, C: chain ends. Non-standard residues stand in square brackets, D forms with d. Residues, ends and D or L forms follow the SMILES beside them. Chains are numbered I, II in the order given. Actinocin(9to1) = Cc1c2oc3c(C)ccc(C(=O)[*:1])c3nc-2c(C(=O)[*:2])c(N)c1=O; NMeV = CN[C@H](C(=O)O)C(C)C; Sar = CNCC(=O)O

How the values were obtained:
[1] = system: Hepatitis C virus NS3 helicase; assay: HCV NS3 helicase inhibitors, primary screen, biochemical, fluorescence polarization, LOPAC1280 library (AID 687035; in the data active = inhibition above about 37%); details: Purified HCV NS3 helicase, Cy5-dT15 ssDNA binding fluorescence polarization; stronger effect = higher value; concentration not given here
[2] = Cy5 fluorescence quenching or enhancement artefacts, artefact control for HCV NS3 helicase inhibitor project, biochemical, LOPAC1280 (AID 687037); details: Cy5-DNA-NS3h complex fluorescence interference counterscreen
[3] = stimulators of nuclear beta-catenin in C2C12, primary screen, imaging, WNT3A-conditioned medium, mouse C2C12, NPC library (AID 1117326; in the data active = nuclear beta-catenin stimulation mostly above about 4.2%, no sharp cut-off; inactive = mostly below about 10%); details: stronger effect = higher value
[4] = stimulators of insulin release from INS-1E, primary screen, cell-based, 5 mM glucose, NPC library (AID 1117329;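 active = compound raises insulin release from rat beta cells at 5 mM glucose, no numeric limit stated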); details: rat INS-1E insulin secretion, at 10 µM, stronger effect = higher value
[5] = growth inhibition of GSK3B-pretreated HCT116 cells – cell-based, CellTiter-Glo, 0.2 to 20 µM (AID 1117336;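 active = compounds lowering colon cancer cell viability after pretreatment blocking the GSK3B kinase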); details: HCT116 viability after GSK3B inhibitor, at 20 µM, stronger effect = higher value
[6] = inhibition of endothelial tube formation, primary screen, imaging, VEGF stimulated, CD31 staining, tube area, NPC library (AID 1117340;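 active = compound that reduces growth-factor-driven endothelial tube area in a mixed cell culture, no cutoff stated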); details: VEGF-stimulated ADSC/ECFC co-culture, at 10 µM, stronger effect = higher value
[7] = glucagon-like peptide 1 release enhancers, primary assay, NCI-H716 cell line, NPC library (AID 1117341;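 active = compound raises GLP1 secretion from the human gut endocrine cells, with no numeric limit stated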); details: NCI-H716 cells, at 10 µM, stronger effect = higher value
[8] = HCT116 colon cancer cell growth inhibition, primary screen, CellTiter-Glo luminescence, NPC library (AID 1117342;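 active = compounds that lower survival of HCT116 colon cancer cells in the luminescence readout, no numeric limit stated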); details: at 20 µM (top of the series)
[9] = CellTiter-Glo luminescent readout of SW480 viability loss, NPC library primary (AID 1117343;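 active = compounds that lower viability of the colon cancer cells in the luminescence readout, with no numeric limit stated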); details: CellTiter-Glo luminescence; at 20 µM (top of the series)
[10] = decreased DLD-1 cellular survival, CellTiter-Glo luminescent readout, NPC compound collection, primary HTS (AID 1117346;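 active = compounds that lower survival of DLD-1 colon cancer cells in the luminescence readout, no cutoff given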); details: DLD-1 viability, CellTiter-Glo luminescence; at 20 µM (top of the series)
[11] = target: 6-phosphogluconate dehydrogenase, decarboxylating (Homo sapiens) (UniProt P52209); assay: 6PGD enzyme inhibitors, primary screen, biochemical, human, recombinant enzyme, NADPH absorbance (AID 1159550;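 active = at least 20% inhibition of 6-phosphogluconate dehydrogenase activity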); details: recombinant 6PGD, NADPH absorbance 341 nm; at 10 µM; stronger effect = higher value
Sequence of 6-phosphogluconate dehydrogenase, decarboxylating (Homo sapiens) (P52209 whole entry, looked up): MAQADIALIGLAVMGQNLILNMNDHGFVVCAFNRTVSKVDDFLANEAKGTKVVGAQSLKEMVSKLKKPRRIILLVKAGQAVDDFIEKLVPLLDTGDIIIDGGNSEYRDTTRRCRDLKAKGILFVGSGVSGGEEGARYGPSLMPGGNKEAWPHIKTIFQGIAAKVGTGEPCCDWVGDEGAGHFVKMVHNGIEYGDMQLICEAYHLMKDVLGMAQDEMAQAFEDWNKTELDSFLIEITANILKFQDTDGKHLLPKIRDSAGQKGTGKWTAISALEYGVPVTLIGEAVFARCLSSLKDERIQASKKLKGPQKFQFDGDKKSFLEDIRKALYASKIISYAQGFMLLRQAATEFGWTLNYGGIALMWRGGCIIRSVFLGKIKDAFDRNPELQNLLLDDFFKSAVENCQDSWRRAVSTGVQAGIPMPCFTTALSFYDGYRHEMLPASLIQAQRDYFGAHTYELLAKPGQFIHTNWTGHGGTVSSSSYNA

[12] = liver-stage malaria parasite growth inhibition, primary screen, cell-based, HepG2, luciferase luminescence, HepG2 viability (AID 624349; in the data active = parasite load remaining mostly below about 12%, no sharp cut-off; inactive = mostly above about 10%;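 also: 100% = mean of DMSO negative control wells on the same plate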); details: P. berghei liver stage in HepG2, luciferase luminescence, concentration not given here; parasite load remaining: stronger effect = lower value; viability: measured here: HepG2 viability without parasites
[13] = Cy5 fluorescence interference with SSB-bound oligo, artefact control for HCV NS3 helicase inhibitor project, biochemical, NIH Clinical Collection, E. coli SSB (AID 743268)
[14] = system: Hepatitis C virus NS3 helicase; assay: HCV NS3 helicase inhibitors, primary screen, biochemical, fluorescence polarization, NIH Clinical Collection (AID 743270); details: NS3 helicase binding to Cy5-dT15 DNA, stronger effect = higher value, concentration not given here
[15] = target: Single-stranded DNA-binding protein (Escherichia coli (strain K12)) (UniProt P0AGE0); assay: E. coli SSB displacement from DNA, counter-screen for HCV NS3 helicase inhibitor project, biochemical, fluorescence polarization, NIH Clinical Collection (AID 743271; in the data active = inhibition above about 28%); details: stronger effect = higher value, concentration not given here
[16] = fluorescence interference in NS3h assay format, artefact control for HCV NS3 helicase inhibitor project, biochemical, NIH Clinical Collection (AID 743272); details: fluorescence interference counterscreen, stronger effect = lower value;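 also: HCV NS3 helicase with a Cy5 labelled single stranded DNA probe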
[17] = system: Neuropilin-2 / VEGF-C interaction (human); assay: inhibitors of NRP2–VEGF-C binding, biochemical, microplate binding format, z-score (AID 743281); details: microplate NRP2/VEGF-C binding assay; stronger effect = lower value

SMILES | inhibition [1] | fluorescence ratio (interference) [2] | nuclear beta-catenin stimulation ([3]; at 10 µM) | nuclear beta-catenin stimulation ([3]; stimulation, at 2 µM) | insulin secretion stimulation [4] | viability decrease [5] | tube area decrease [6] | GLP1 secretion stimulation [7] | inhibition of viability [8] | viability decrease (inhibition) [9] | viability decrease (inhibition) [10] | inhibition [11] | parasite load remaining [12] | viability [12] | fluorescence ratio [13] | inhibition [14] | inhibition [15] | fluorescence ratio [16] | z-score [17]
Fc1ccc(C(c2ccc(F)cc2)N2CCN(C/C=C/c3ccccc3)CC2)cc1 | -1% (inactive) | 1 (inactive) | 1.1% (inactive) | -2.5% | 2.65% (inactive) | 108% (active) | 21.4% (inactive) | 0.7% (inactive) | 107% (active) | 125% (active) | 99.7% (active) | 16.5% (inactive) | – | – | – | – | – | – | –
O=c1c(-c2ccc(O)cc2)coc2cc(O)cc(O)c12 | -1% (inactive) | 1 (inactive) | 8.6% (inactive) | -1.1% | 0.8% (inactive) | 36.1% (inactive) | 54.6% (active) | 7% (inactive) | -0.9% (inactive) | 94.1% (active) | 8.45% (inactive) | 3.56% (inactive) | – | – | – | – | – | – | –
COc1ccc(CCN(C)CCCC(C#N)(c2ccc(OC)c(OC)c2)C(C)C)cc1OC (centres undefined) | -3% (inactive) | 1 (inactive) | 0.2% (inactive) | 0.5% | 6.3% (inactive) | -4.2% (inactive) | -13.1% (inactive) | -4% (inactive) | 27.3% (inactive) | 20.2% (inactive) | -13.8% (inactive) | 10.8% (inactive) | – | – | – | – | – | – | –
NC[C@H](O)c1ccc(O)c(O)c1 | -4% (inactive) | 0.9 (inactive) | -1.8% (inactive) | -1.5% | 0.1% (inactive) | 31.8% (inactive) | -25.8% (inactive) | 3.6% (inactive) | 2.5% (inactive) | 38.8% (inactive) | 8.6% (inactive) | 7.95% (inactive) | – | – | – | – | – | – | –
CC(CN(C)C)CN1c2ccccc2CCc2ccccc21 (centres undefined) | -4% (inactive) | 1 (inactive) | -1.5% (inactive) | -0.7% | 2.4% (inactive) | -139% (inactive) | 13.4% (inactive) | 4.5% (inactive) | 55.4% (active) | 136% (active) | 1.5% (inactive) | 13.6% (inactive) | 54.2% (inactive) and 101% (inactive) and 48.3% (inactive) | 103% and 83.8% and 93.4% | – | – | – | – | –
CCOC(=O)C1=C[C@]2(CC)CCCN3CCc4c(n1c1ccccc41)[C@@H]32 | -2% (inactive) | 1 (inactive) | 0.9% (inactive) | -0.3% | -1.7% (inactive) | 14.4% (inactive) | 41% (active) | 2.8% (inactive) | -3.2% (inactive) | 61.3% (active) | 2.25% (inactive) | 13.5% (inactive) | – | – | – | – | – | – | –
O=C(c1ccc(F)cc1)C1CCN(CCn2c(=O)[nH]c3ccccc3c2=O)CC1 | 2% (inactive) | 1 (inactive) | 0.6% (inactive) | -1.2% | 2.5% (inactive) | 19.4% (inactive) | -2.2% (active) | 2.6% (inactive) | 52.6% (active) | 19.5% (inactive) | 16.9% (inactive) | 8.02% (inactive) | – | – | – | – | – | – | –
NNc1nncc2ccccc12 | -3% (inactive) | 1 (inactive) | -0.9% (inactive) | -1.5% | -1.2% (inactive) | -10.3% (inactive) | 5.9% (inactive) | 5.2% (inactive) | 4.9% (inactive) | 4.9% (inactive) | -2.1% (inactive) | 15.4% (inactive) | 83.7% (inactive) and 102% (inactive) and 72.4% (inactive) | 72.8% and 96.1% and 95% | – | – | – | – | –
CNC1(C)C2CCC(C2)C1(C)C (centres undefined) | 0% (inactive) | 0.9 (inactive) | 0.3% (inactive) | -2.6% | 3.5% (inactive) | -6% (inactive) | -1.8% (inactive) | 4.9% (inactive) | 15.7% (inactive) | 8.7% (inactive) | 1.8% (inactive) | -9.67% (inactive) | 95.9% (inactive) and 84% (inactive) | 76% and 101% | – | – | – | – | –
Cc1c2oc3c(C)ccc(C(=O)N[C@@H]4C(=O)N[C@H](C(C)C)C(=O)N5CCC[C@H]5C(=O)N(C)CC(=O)N(C)[C@@H](C(C)C)C(=O)O[C@@H]4C)c3nc-2c(C(=O)N[C@@H]2C(=O)N[C@H](C(C)C)C(=O)N3CCC[C@H]3C(=O)N(C)CC(=O)N(C)[C@@H](C(C)C)C(=O)O[C@@H]2C)c(N)c1=O (I: T[dV]P[Sar][NMeV] / II: T[dV]P[Sar][NMeV]; ester I:1-I:C, II:1-II:C; linker I:N-II:N via Actinocin(9to1)) | – | – | 92.5% (active) | 109% | 1% (inactive) | -75.8% (active) | 110% (active) | 1.9% (inactive) | 37.8% (active) | 70.6% (active) | 69.3% (active) | -6.87% (inactive) | -0.02% (inactive) | 31.5% | 0.91 (inactive) | 1.53% (inactive) | 2.76% (inactive) | 0.93 (inactive) | -4.03 (active)
CC(=O)O[C@]1(C(C)=O)CC[C@H]2[C@@H]3C=C(Cl)C4=CC(=O)[C@@H]5C[C@@H]5[C@]4(C)[C@H]3CC[C@@]21C | -1% (inactive) | 0.9 (inactive) | 1.2% (inactive) | 1.7% | -1.4% (inactive) | 16% (inactive) | 10.1% (inactive) | 1.2% (inactive) | 29.2% (inactive) | 48.9% (inactive) | -4.3% (inactive) | -7.53% (inactive) | 8.85% (inactive) | 69% | – | – | – | – | –
C=CCc1ccccc1OCC(O)CNC(C)C (centres undefined) | -4% (inactive) | 1 (inactive) | 0.1% (inactive) | -0.5% | 2.2% (inactive) | -6.8% (inactive) | -1.1% (inactive) | 1.4% (inactive) | 34.3% (inactive) | 27.3% (inactive) | 12% (inactive) | -12.3% (inactive) | 48.8% (inactive) and 53.9% (inactive) and 74.6% (inactive) | 101% and 91.5% and 140% | – | – | – | – | –
